RAD54 branch: RAD54 (human) branch migration inhibition; 0.14% of 360,000 active; Q92698; RAD54 Holliday junction branch migration, FAM/BHQ fluorescence; inhibition, % at 10.4 µM;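 active = mean normalized replicate activity at least 40 and at least half of replicates scoring 40 or more; inconclusive = only one of the two criteria met; inactive = mean below 40 and under half of replicates reaching 40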;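 note: 0% = median of neutral control wells and 100% = median of positive control wells; inhibitors cause a drop in the FAM fluorescence signal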
RAD52 inh: RAD52 (human) annealing inhibition; 0.46% of 360,000 active; inhibition, % at 18.7 µM; recombinant RAD52 DNA annealing, FRET fluorescence;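 active = every replicate showing at least 50% inhibition; inconclusive = mean inhibition at least 50% but not in every replicate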
MLL AF4-AF9 inh: MLL-AF4/AF9 protein interaction inhibition. AlphaScreen, biotin-AF4 peptide binding to FLAG-AF9. 0.47% of 350,000 active. inhibition, % at 10 µM. P42568. AID 651704;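 active = every replicate reaching a set inhibition limit, whatever the replicate mean, cut at about 25% in these data; inconclusive = mean inhibition reaches that limit but some replicates miss it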;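 note: 0% = plate neutral control median and 100% = total signal loss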
Glyco luc inh: blocks N-linked glycosylation in D54 reporter cells; D54 ERlucT glycosylation luciferase reporter, 24 h; percent of 100 nM tunicamycin response; reporter increase, % at 12.5 µM; 0.23% of 360,000 active; AID 588692;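 active = mean luciferase reporter signal, scaled so untreated is 0 and the glycosylation-blocking control 100, at or above a set limit in every replicate; inconclusive = mean reaches the limit but not every replicate does; inactive = mean below the limit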;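 note: luciferase carries N-glycosylation sites so blocking glycosylation raises the light; 0% = median of neutral control wells and 100% = median of 100 nM tunicamycin wells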
Casp6 inh: inhibitors of human caspase-6 | P55212 | purified caspase-6, Z-VEID-R110 cleavage fluorescence | inhibition, % at 12.5 µM | 0.53% of 350,000 active;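 active = mean inhibition across replicates at least about 35%, with every replicate also reaching that limit, limit read from the data; inconclusive = only one of the two criteria met; inactive = neither criterion met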;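 note: 0% = median of neutral control wells and 100% = no fluorescence left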
Alpha interfer: AlphaScreen signal interference counter-screen hit; shares compounds with MLL AF4-AF9 inh; signal luminescence; AC50, µM (highest dose often 12 µM), for inactives: at the top dose activity change, negative = inhibition; 45% of 530 active; cut-off not given, nearly all actives have AC50 up to about 14 µM
Numbers without * were called inactive; ? = inconclusive; / = not tested or not shown. Rows were chosen to be rich in hits. Some 1.2% of all compounds tested hit in one or more screens of this group.

SMILES	RAD54 branch	RAD52 inh	MLL AF4-AF9 inh	Glyco luc inh	Casp6 inh	Alpha interfer
O=S(=O)(NCC[C@@H]1CC[C@@H](NS(=O)(=O)c2cccc(Cl)c2)[C@@H](CO)O1)c1cccc(F)c1	4.0	-0.1	0.1	/	-0.7	/
CC(C)C1CC(CCNCc2ccc(N(C)C)cc2)(c2ccccc2)CCO1 (centres undefined)	-6.9	6.7	39.4*	-6.5	0.8	8.57µM*
COc1cc(OC)c2c(-c3ccccc3)cc(=O)oc2c1C(CCN1CCCC(C)C1)c1ccc(N(C)C)cc1 (centres undefined)	17.6	32.3	67.0*	-9.5	1.0	3µM*
CO[C@@H]1CN(C)C(=O)c2ccc(NC(=O)C3CC3)cc2OC[C@H](C)N(Cc2ccccc2)C[C@H]1C	4.7	26.9	-2.5	/	/	/
C[C@@H]1CCCCO[C@H](CN(C)C(=O)c2ccccc2)[C@H](C)CN([C@@H](C)CO)C(=O)c2cc(NS(=O)(=O)c3ccc(F)cc3)ccc2O1	2.3	4.4	1.1	/	0.1	/
CC(N)=Nc1ccc([N+](=O)[O-])cc1	-2.1	/	/	3.8	/	/
CCCC(=O)N1CC2(C1)CN(Cc1ccc(Cl)cc1)[C@H](CO)c1[nH]c3cc(OC)ccc3c12	/	-0.9	0.6	/	-0.2	/
CN(C)c1ccc(N=C/C=C2/N(C)c3ccccc3C2(C)C)cc1	-7.0	-114.6	47.5*	-15.1	-1.9	11µM*
CCOc1ccc(C(=O)/C=C/c2cc(OC)c(OC)c(OC)c2)cc1	1.3	-6.8	9.1	13.4	-0.7	/
CCN1CCCc2cc(CN(CCN3CCOCC3)C(=S)Nc3cccc(C)c3)ccc21	3.4	-11.1	37.1*	-9.8	0.5	-21.7%
CC(C)(C)OC(=O)N1CCCN(C(c2ccnc3ccccc23)c2nnnn2-c2ccc3c(c2)OCCO3)CC1 (centres undefined)	/	-13.3	36.2*	/	-18.8	-22.2%
Cc1cc(C(=O)Nc2cccc3c2O[C@@H](CN(C)Cc2ccc(C(F)(F)F)cc2)[C@H](C)CN([C@@H](C)CO)C3=O)n(C)n1	7.3	30.7	1.5	/	-0.8	/
COc1ccc(S(=O)(=O)N(C)C[C@H]2Oc3c(NC(=O)Nc4ccc(C(F)(F)F)cc4)cccc3C(=O)N([C@@H](C)CO)C[C@H]2C)cc1	-0.1	-8.0	-1.6	/	-3.1	/
CCOc1ccc(/C=N/Nc2cc(N3CCOCC3)ncn2)c(O)c1	4.0	4.0	32.2*	-5.6	-1.4	14.1µM*
O=C(C[C@H]1CC[C@@H]2[C@H](COC[C@@H](O)CN2S(=O)(=O)c2ccc(F)cc2)O1)NCC1CCCCC1	8.2	88.7*	34.1*	/	-0.3	-18.6%
CN(C)c1ccc(C=c2c3ccccc3n3c2cc(-c2ccccc2)[n+]3C)cc1	/	-11.8	42.7*	?	18.6	4.4µM*
O=C([C@H]1[C@H](CO)[C@H]2Cn3c(cccc3=O)[C@@H]1N2Cc1cccc(Cl)c1)N1CCCCC1	6.2	1.4	0.2	/	1.2	/
O=[N+]([O-])c1ccc(N=Nc2c(Cl)cc(O)cc2Cl)cc1	-10.3	4.9	51.6*	-10.5	6.2	14.1µM*
CCCC#Cc1cnc2c(c1)C(=O)N([C@@H](C)CO)C[C@H](C)[C@@H](CN(C)Cc1ccc3c(c1)OCO3)O2	/	0.8	10.0	/	/	/
CCN(CC)c1ccc(N=C2C(=O)Nc3ccccc32)cc1	5.9	-16.5	57.3*	-3.6	6.2	12µM*
COc1cc(OC)c2c(-c3ccccc3)cc(=O)oc2c1C(CCN1CCCC1)c1ccc2c(c1)OCO2 (centres undefined)	-8.4	-41.9	29.3*	-4.1	-3.6	-27.2%
CCOc1ccc(/C=C2\SC(=S)NC2=O)cc1OC	-5.2	-180.5	-0.2	3.1	9.9	/
COC(=O)c1ccc2nc(C)cc(Nc3ccc(N(C)C)cc3)c2c1	40.9	46.7	31.5*	8.7	2.1	-14.1%
CN(C(=O)c1ccc(NC(=O)Cc2ccc(NC(=O)C3CCN(C(=O)c4ccccc4)CC3)cc2)cc1)C1CC1	-2.2	-173.5	37.5*	-1.0	0.8	-15.5%
O=c1c2ccccc2nc(/C=C/c2cccnc2)n1Cc1ccccc1	/	-52.6	39.0*	0.6	46.5*	-20.4%
C[C@@H]1CN([C@H](C)CO)C(=O)c2cccc(NC(=O)C3CCCCC3)c2O[C@H]1CN(C)S(=O)(=O)c1ccccc1	-14.0	10.9	-8.1	/	-0.4	/
Nc1ccc2ncccc2c1N	9.4	/	/	11.6	/	/

Source: PubChem BioAssay
